Experiment [1] can be described thus: qHTS assay for small molecule agonists of the p53 signaling pathway (AID 651631; calls by dose curve; further: nearly all actives have a fitted effect of over 15% in size). In short, it runs like this: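 HCT-116 cells carrying a beta-lactamase reporter under p53 response elements were dosed with compound for 16 h at 37 °C. LiveBLAzer B/G FRET substrate was then added for 2 h at room temperature, and fluorescence intensity was read to detect pathway agonism.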
A general note: In qHTS, concentration-response curves come from the screen itself.

The nature of experiment [2]: qHTS assay for small molecules that induce genotoxicity in human embryonic kidney cells expressing luciferase-tagged ATAD5 (AID 651632). Further: nearly all actives have a fitted effect of over 15% in size. In short, it runs like this:
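Luminescence read-out: after 16 hr compound exposure at 37C, ATAD5-luciferase HEK293T cells received Amplite, 30 min RT, then CCD imaging. A rise in signal marks genotoxic stress.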

Experiment [3] can be described thus: qHTS assay for small molecule agonists of the p53 signaling pathway - cell viability (AID 651633; calls by dose curve;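 further: p53RE-bla HCT reporter cells with a stable beta-lactamase p53 reporter; series mostly up to about 83 µM; nearly all actives have a fitted effect of over 30% in size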). Summed up: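 Viability counter-read: CellTiter-Glo luminescence (30 min, room temperature) in the same p53RE-bla plates. These plates had been exposed to compounds for 16 h at 37 C.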
Experiment [4] can be described thus: qHTS assay for small molecule disruptors of the mitochondrial membrane potential - cell viability (AID 720634; calls by dose curve;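 further: human HepG2 liver cancer cells; series mostly up to about 83 µM; nearly all actives have a fitted effect of over 20% in size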). Summed up: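 Luminescence from CellTiter-Glo (ATP content) gave viability in HepG2 cells, read in the same wells as the MMP dye assay after 1 hr compound exposure at 37 C.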
Experiment [5] can be described thus: qHTS assay for small molecule disruptors of the mitochondrial membrane potential (AID 720635). Further: potency means the concentration at half of the fitted maximal effect. Summed up:
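Mitochondrial membrane potential tracked with Mito-MPS dye, red aggregates (ex 540/em 590 nm) against green monomers (ex 490/em 535 nm). Compound treatment 1 hr at 37C, dye 30 min in HepG2.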

Experiment [6] is described as follows: qHTS assay to test for compound auto fluorescence at 590 nm (red) in HepG2 cells (AID 720674). In short, it runs like this:
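1 hr compound incubation on HepG2 cells, 37 C, 5% CO2; plate read ex 540 nm / em 590 nm; intensities reported as Rose Bengal sodium equivalents.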

A short description of experiment [7]: qHTS assay to test for compound auto fluorescence at 535 nm (green) in HepG2 cells (AID 720675).
The nature of experiment [8]: qHTS assay to test for compound auto fluorescence at 590 nm (red) in HEK293 cells (AID 720679). In short, it runs like this: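 We plated HEK293 cells in 10% dialyzed FBS medium, let them adhere for 4-5 hr, then added 23 nL compound. Overnight at 37C and 5% CO2 preceded fluorescence measurement at 540/590nm.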
Experiment [9] can be described thus: qHTS assay to test for compound auto fluorescence at 535 nm (green) in HEK293 cells (AID 720680).
A short description of experiment [10]: qHTS assay to test for compound auto fluorescence at 460 nm (blue) in HEK293 cell free culture (AID 720681). In short, it runs like this: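 Blue fluorescence (Ex 405/Em 460 nm, triamterene-equivalent) was read immediately after pin transfer of compound or DMSO into medium (DMEM, 10% FBS) without cells.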
Experiment [11] is described as follows: qHTS assay to test for compound auto fluorescence at 535 nm (green) in HEK293 cell free culture (AID 720682). In short, it runs like this:
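Green-label autofluorescence (485 nm excitation, 535 nm emission) measured on compound added to cell-free culture medium (DMEM, 10% FBS). Output is expressed relative to fluorescein.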

The nature of experiment [12]: qHTS assay to test for compound auto fluorescence at 590 nm (red) in HEK293 cell free culture (AID 720683). Summed up: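 Red-channel autofluorescence of compounds in culture medium (DMEM, 10% FBS), no cells, measured at 540/590 nm. Rose Bengal sodium is the reference fluorophore for equivalence.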
The nature of experiment [13]: qHTS assay to test for compound auto fluorescence at 460 nm (blue) in HepG2 cell free culture (AID 720685). Summed up:
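Cell-free plates of MEM plus 10% FBS received 23 nL compound or DMSO vehicle; blue-channel (405/460 nm) intensity scored against triamterene as reference fluorophore.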

A short description of experiment [14]: qHTS assay to test for compound auto fluorescence at 535 nm (green) in HepG2 cell free culture (AID 720686).
A short description of experiment [15]: qHTS assay to test for compound auto fluorescence at 460 nm (blue) in HepG2 cells (AID 720687). In short, it runs like this:
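Blue-channel autofluorescence (Ex/Em 405/460 nm, triamterene-equivalent) was measured after 1 hr compound exposure at 37 C, 5% CO2. Cells were HepG2, plated overnight at 37 C in MEM plus 10% FBS.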

For experiment [16], the target named is Glucocorticoid receptor (Homo sapiens) (UniProt P04150). The experiment can be described thus: qHTS assay to identify small molecule agonists of the glucocorticoid receptor (GR) signaling pathway (AID 720691; active means well fitted activation curve with a large enough effect in the signal ratio in the repeat runs, not every such curve was filed as active; the % refers to the signal ratio). In short, it runs like this: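 HeLa GR-bla reporter line; cells pre-incubated 4 h, compound in DMSO 18 h at 37 C; LiveBLAzer B/G FRET substrate 2 h RT; fluorescence intensity read-out.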

A short description of experiment [17]: qHTS assay for small molecules that induce genotoxicity in human embryonic kidney cells expressing luciferase-tagged ATAD5 - cell viability (AID 651634; calls by dose curve; further: nearly all actives have a fitted effect of over 25% in size). Summed up: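 HEK293T ATAD5-luc cells, 2,000/well; compound 15.5 hr, 37C/5% CO2; CellTiter-Fluor 30 min, 37C; fluorescence read.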
Experiment [18] is described as follows: qHTS assay to test for compound auto fluorescence at 460 nm (blue) in HEK293 cells (AID 720678). In short, it runs like this:
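Triamterene serves as the blue fluorophore standard. Compound signal at 405/460 nm is read in HEK293 wells (2,000 cells, 10% dialyzed FBS) after overnight treatment at 37C.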

A short description of experiment [19]: qHTS assay to test for compound auto fluorescence at 590 nm (red) in HepG2 cell free culture (AID 720684). In short, it runs like this:
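Cell-free; medium MEM + 10% FBS; compound or DMSO added by pintool; read Ex 540/Em 590 nm; Rose Bengal sodium as red reference fluorophore.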

For experiment [20], the target named is Glucocorticoid receptor (Homo sapiens) (UniProt P04150). The experiment can be described thus: qHTS assay to identify small molecule antagonists of the glucocorticoid receptor (GR) signaling pathway (AID 720692; active means well fitted inhibition curve with a large enough effect in the signal ratio in the repeat runs, not every such curve was filed as active; the % refers to the signal ratio). Summed up:
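Read-out: beta-lactamase FRET substrate fluorescence, 2 h at room temperature, in HeLa cells stably carrying a GRE-driven bla reporter. Compounds were co-incubated with 5 nM dexamethasone agonist (final) for 18 h at 37 C.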

Results filed as inconclusive are left out. Calls of active or inactive are those of the source. Unless noted, the call rests on the fitted dose curve; in most records, active means well fitted curve in the direction sought with a large enough effect in the repeat runs; inconclusive means weak or mixed curves; inactive means no such curve, though single readings can be large; an effect the other way counts as inactive or inconclusive.

Glucocorticoid receptor (Homo sapiens), sequence (P04150 whole entry, looked up): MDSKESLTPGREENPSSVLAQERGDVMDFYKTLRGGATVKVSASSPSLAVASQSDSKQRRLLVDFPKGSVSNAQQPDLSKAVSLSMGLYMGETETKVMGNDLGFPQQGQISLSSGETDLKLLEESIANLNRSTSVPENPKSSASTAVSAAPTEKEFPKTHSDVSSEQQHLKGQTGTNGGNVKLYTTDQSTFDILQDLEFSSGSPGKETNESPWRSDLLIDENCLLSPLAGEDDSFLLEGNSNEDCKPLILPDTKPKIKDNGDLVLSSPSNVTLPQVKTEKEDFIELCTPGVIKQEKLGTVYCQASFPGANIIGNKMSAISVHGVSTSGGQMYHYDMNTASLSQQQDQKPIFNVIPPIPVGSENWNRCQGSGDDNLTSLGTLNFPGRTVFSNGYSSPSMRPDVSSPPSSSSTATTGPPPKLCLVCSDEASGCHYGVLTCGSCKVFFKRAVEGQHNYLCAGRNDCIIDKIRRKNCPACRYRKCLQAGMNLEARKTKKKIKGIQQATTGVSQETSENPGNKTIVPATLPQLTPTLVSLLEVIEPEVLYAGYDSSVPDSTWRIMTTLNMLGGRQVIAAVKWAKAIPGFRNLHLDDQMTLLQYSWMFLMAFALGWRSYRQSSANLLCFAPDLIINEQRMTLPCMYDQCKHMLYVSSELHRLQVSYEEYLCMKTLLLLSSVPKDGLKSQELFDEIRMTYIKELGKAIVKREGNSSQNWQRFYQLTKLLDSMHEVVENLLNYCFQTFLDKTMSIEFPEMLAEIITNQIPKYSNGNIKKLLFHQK

Consider `O=C(Cl)/C=C/C(=O)Cl`, for which the Potency result in experiment [1], in [3], in experiment [4], in [5] and in experiment [16] was “inactive” throughout. Also, the compound was classed as inactive in experiment [2], in experiment [6], in experiment [7], in experiment [8], in experiment [9] and in experiment [10]. Further, the outcome in experiment [11], in [12], in [13], in experiment [14] and in experiment [15] was inactive.

Turning to `CCN[C@@H](C)Cc1ccccc1`, the Potency result in [1], in experiment [3], in [17], in experiment [4], in experiment [16] and in [20] was “inactive” each time. The outcome in experiment [2], in experiment [6], in experiment [7], in experiment [18], in [8] and in experiment [9] was inactive. Further, the compound was called inactive in experiment [10], in experiment [11], in experiment [19], in experiment [13] and in experiment [15].

Turning to `O=S1(=O)OCCO1`, the Potency entry in [1], in experiment [3], in experiment [4] and in experiment [16] was “inactive” throughout. The compound was called inactive in experiment [2], in [6], in experiment [7], in experiment [18], in experiment [8] and in [9]. Moreover, the compound was classed as inactive in experiment [10], in experiment [11], in experiment [12], in experiment [19], in [13] and in experiment [15].

Take `CCOC(=O)Nc1cccc(OC(=O)Nc2ccccc2)c1`: the Potency result in [1], in [3], in [17] and in experiment [16] was “inactive” throughout. The outcome in experiment [2], in experiment [6], in [7], in experiment [18], in experiment [8] and in experiment [9] was inactive. Besides, the result in experiment [10], in experiment [11], in experiment [12], in experiment [19], in [13] and in experiment [14] was inactive. Besides, the result in experiment [15] was inactive. In experiment [5], the Potency is 9.69 µM (active).

In the case of `CCC1(CC)C(=O)C=CNC1=O`, the Potency result in [1], in experiment [3], in [17], in experiment [4], in experiment [5] and in experiment [16] was “inactive” each time. Moreover, in [20], the Potency result was “inactive”. For the same compound, the result in experiment [6], in experiment [7], in experiment [8], in experiment [9], in experiment [10] and in experiment [11] was inactive. Besides, the compound was called inactive in experiment [12], in experiment [19], in [13], in experiment [14] and in experiment [15].

Take `BrCCc1ccccc1`: the Potency result in [1], in experiment [3], in experiment [17], in experiment [4], in experiment [16] and in [20] was “inactive” each time. In addition, the call in [6], in experiment [7], in [8], in [9], in [10] and in experiment [11] was inactive. The result in experiment [12], in experiment [19], in [13], in experiment [14] and in experiment [15] was inactive.

With `CCCCCCCCBr`, the Potency result in experiment [1], in experiment [3], in experiment [17], in [16] and in experiment [20] was “inactive” each time. In addition, the result in experiment [6], in experiment [7], in [18], in experiment [8], in experiment [9] and in experiment [10] was inactive. Moreover, the compound was classed as inactive in experiment [11], in experiment [12] and in experiment [13].

For `COP(=O)(O)OC`, the Potency result in experiment [1], in [3], in experiment [4], in experiment [5], in experiment [16] and in experiment [20] was “inactive” in each case. In addition, the result in [6], in experiment [7], in experiment [18], in experiment [8], in experiment [9] and in experiment [10] was inactive. Besides, the call in experiment [11], in [12], in [19], in [13], in experiment [14] and in experiment [15] was inactive.
